# Source: the supplement of paper PMC4466140
# Legend:
# Assay in all cases: SPOT peptide array binding signal intensity (averaged, normalized) (arbitrary units (background-subtracted, floor 0; scale differs between SH3 domains)); higher = stronger binding of the SH3 domain to the peptide
# AgAbp1 = molecular target: AgAbp1
# Summary of the method: (§1)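 E. coli BL21(DE3) was used to express GST-fused SH3 domains from four yeast species, which were then purified on glutathione Sepharose. These were incubated at 10 μg/ml in TBS-based blocking buffer overnight at 4°C on cellulose membranes carrying synthetic 15-mer peptides, in which cysteines were replaced by serines. Binding signal is the replicate average of normalized, background-subtracted spot intensity, in arbitrary units that differ between domains.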
# AgBbc1 = molecular target: AgBbc1
# Summary of the method: as §1
# AgBem1-D1 = molecular target: AgBem1-D1
# Summary of the method: as §1
# AgBzz1-D1 = molecular target: AgBzz1-D1
# Summary of the method: as §1
# AgBzz1-D2 = molecular target: AgBzz1-D2
# Summary of the method: as §1
# AgCyk3 = molecular target: AgCyk3
# Summary of the method: as §1
# AgFus1 = molecular target: AgFus1
# Summary of the method: as §1
# AgHof1 = molecular target: AgHof1
# Summary of the method: as §1
# AgHse1 = molecular target: AgHse1
# Summary of the method: as §1
# AgLsb1 = molecular target: AgLsb1
# Summary of the method: as §1
# AgLsb4 = molecular target: AgLsb4
# Summary of the method: as §1
# AgMyo5 = molecular target: AgMyo5
# Summary of the method: as §1
# AgNbp2 = molecular target: AgNbp2
# Summary of the method: as §1
# AgRvs167 = molecular target: AgRvs167
# Summary of the method: as §1
# AgSho1 = molecular target: AgSho1
# Summary of the method: as §1
# AgSla1-D1-D2 = molecular target: AgSla1-D1-D2
# Summary of the method: as §1
# AgSla1-D3 = molecular target: AgSla1-D3
# Summary of the method: as §1
# CaAbp1-D1 = molecular target: CaAbp1-D1
# Summary of the method: as §1
# CaAbp1-D2 = molecular target: CaAbp1-D2
# Summary of the method: as §1
# CaBbc1 = molecular target: CaBbc1
# Summary of the method: as §1
# CaBem1-D1 = molecular target: CaBem1-D1
# Summary of the method: as §1
# CaBzz1-D1 = molecular target: CaBzz1-D1
# Summary of the method: as §1
# CaBzz1-D2 = molecular target: CaBzz1-D2
# Summary of the method: as §1
# CaCyk3 = molecular target: CaCyk3
# Summary of the method: as §1
# CaFus1 = molecular target: CaFus1
# Summary of the method: as §1
# CaHof1 = molecular target: CaHof1
# Summary of the method: as §1
# CaHse1 = molecular target: CaHse1
# Summary of the method: as §1
# CaLsb1 = molecular target: CaLsb1
# Summary of the method: as §1
# CaLsb4 = molecular target: CaLsb4
# Summary of the method: as §1
# CaMyo5 = molecular target: CaMyo5
# Summary of the method: as §1
# CaNbp2 = molecular target: CaNbp2
# Summary of the method: as §1
# CaRvs167 = molecular target: CaRvs167
# Summary of the method: as §1
# CaRvs167-3 = molecular target: CaRvs167-3
# Summary of the method: as §1
# CaSho1 = molecular target: CaSho1
# Summary of the method: as §1
# CaSla1-D1-D2 = molecular target: CaSla1-D1-D2
# Summary of the method: as §1
# CaSla1-D3 = molecular target: CaSla1-D3
# Summary of the method: as §1
# ScAbp1 = molecular target: ScAbp1
# Summary of the method: as §1
# ScBbc1 = molecular target: ScBbc1
# Summary of the method: as §1
# ScBem1-D1 = molecular target: ScBem1-D1
# Summary of the method: as §1
# ScBzz1-D1 = molecular target: ScBzz1-D1
# Summary of the method: as §1
# ScBzz1-D2 = molecular target: ScBzz1-D2
# Summary of the method: as §1
# ScCyk3 = molecular target: ScCyk3
# Summary of the method: as §1
# ScFus1 = molecular target: ScFus1
# Summary of the method: as §1
# ScHof1 = molecular target: ScHof1
# Summary of the method: as §1
# ScHse1 = molecular target: ScHse1
# Summary of the method: as §1
# ScLsb1 = molecular target: ScLsb1
# Summary of the method: as §1
# ScLsb2 = molecular target: ScLsb2
# Summary of the method: as §1
# ScLsb3 = molecular target: ScLsb3
# Summary of the method: as §1
# ScLsb4 = molecular target: ScLsb4
# Summary of the method: as §1
# ScMyo3 = molecular target: ScMyo3
# Summary of the method: as §1
# ScMyo5 = molecular target: ScMyo5
# Summary of the method: as §1
# ScNbp2 = molecular target: ScNbp2
# Summary of the method: as §1
# ScPex13 = molecular target: ScPex13
# Summary of the method: as §1
# ScRvs167 = molecular target: ScRvs167
# Summary of the method: as §1
# ScSho1 = molecular target: ScSho1
# Summary of the method: as §1
# ScSla1-D1-D2 = molecular target: ScSla1-D1-D2
# Summary of the method: as §1
# ScSla1-D3 = molecular target: ScSla1-D3
# Summary of the method: as §1
# SpAbp1-D1 = molecular target: SpAbp1-D1
# Summary of the method: as §1
# SpBbc1 = molecular target: SpBbc1
# Summary of the method: as §1
# SpBzz1-D1 = molecular target: SpBzz1-D1
# Summary of the method: as §1
# SpBzz1-D2 = molecular target: SpBzz1-D2
# Summary of the method: as §1
# SpCyk3 = molecular target: SpCyk3
# Summary of the method: as §1
# SpHof1 = molecular target: SpHof1
# Summary of the method: as §1
# SpHof1-2 = molecular target: SpHof1-2
# Summary of the method: as §1
# SpHof1-3 = molecular target: SpHof1-3
# Summary of the method: as §1
# SpHse1 = molecular target: SpHse1
# Summary of the method: as §1
# SpLsb1 = molecular target: SpLsb1
# Summary of the method: as §1
# SpLsb4 = molecular target: SpLsb4
# Summary of the method: as §1
# SpMyo1 = molecular target: SpMyo1
# Summary of the method: as §1
# SpNbp2 = molecular target: SpNbp2
# Summary of the method: as §1
# SpPex13 = molecular target: SpPex13
# Summary of the method: as §1
# SpRvs167 = molecular target: SpRvs167
# Summary of the method: as §1
# SpSla1-D1-D2 = molecular target: SpSla1-D1-D2
# Summary of the method: as §1
# SpSla1-D3 = molecular target: SpSla1-D3
# Summary of the method: as §1
binder,measurement,setting,value
TYNRTAFQIPGDQSI,SPOT peptide array binding signal intensity,AgAbp1,1
same,SPOT peptide array binding signal intensity,AgBbc1,≤ 0
same,SPOT peptide array binding signal intensity,AgBem1-D1,≤ 0
same,SPOT peptide array binding signal intensity,AgBzz1-D1,60
same,SPOT peptide array binding signal intensity,AgBzz1-D2,≤ 0
same,SPOT peptide array binding signal intensity,AgCyk3,≤ 0
same,SPOT peptide array binding signal intensity,AgFus1,0.5
same,SPOT peptide array binding signal intensity,AgHof1,3.5
same,SPOT peptide array binding signal intensity,AgHse1,≤ 0
same,SPOT peptide array binding signal intensity,AgLsb1,540
same,SPOT peptide array binding signal intensity,AgLsb4,≤ 0
same,SPOT peptide array binding signal intensity,AgMyo5,2.25
same,SPOT peptide array binding signal intensity,AgNbp2,≤ 0
same,SPOT peptide array binding signal intensity,AgRvs167,1
same,SPOT peptide array binding signal intensity,AgSho1,≤ 0
same,SPOT peptide array binding signal intensity,AgSla1-D1-D2,≤ 0
same,SPOT peptide array binding signal intensity,AgSla1-D3,1
same,SPOT peptide array binding signal intensity,CaAbp1-D1,≤ 0
same,SPOT peptide array binding signal intensity,CaAbp1-D2,≤ 0
same,SPOT peptide array binding signal intensity,CaBbc1,1
same,SPOT peptide array binding signal intensity,CaBem1-D1,≤ 0
same,SPOT peptide array binding signal intensity,CaBzz1-D1,60.5
same,SPOT peptide array binding signal intensity,CaBzz1-D2,43.5
same,SPOT peptide array binding signal intensity,CaCyk3,1
same,SPOT peptide array binding signal intensity,CaFus1,≤ 0
same,SPOT peptide array binding signal intensity,CaHof1,0.5
same,SPOT peptide array binding signal intensity,CaHse1,2.5
same,SPOT peptide array binding signal intensity,CaLsb1,207
same,SPOT peptide array binding signal intensity,CaLsb4,≤ 0
same,SPOT peptide array binding signal intensity,CaMyo5,≤ 0
same,SPOT peptide array binding signal intensity,CaNbp2,≤ 0
same,SPOT peptide array binding signal intensity,CaRvs167,2.33
same,SPOT peptide array binding signal intensity,CaRvs167-3,0.5
same,SPOT peptide array binding signal intensity,CaSho1,≤ 0
same,SPOT peptide array binding signal intensity,CaSla1-D1-D2,≤ 0
same,SPOT peptide array binding signal intensity,CaSla1-D3,1.5
same,SPOT peptide array binding signal intensity,ScAbp1,≤ 0
same,SPOT peptide array binding signal intensity,ScBbc1,2.5
same,SPOT peptide array binding signal intensity,ScBem1-D1,11
same,SPOT peptide array binding signal intensity,ScBzz1-D1,40
same,SPOT peptide array binding signal intensity,ScBzz1-D2,13.5
same,SPOT peptide array binding signal intensity,ScCyk3,≤ 0
same,SPOT peptide array binding signal intensity,ScFus1,≤ 0
same,SPOT peptide array binding signal intensity,ScHof1,≤ 0
same,SPOT peptide array binding signal intensity,ScHse1,≤ 0
same,SPOT peptide array binding signal intensity,ScLsb1,142
same,SPOT peptide array binding signal intensity,ScLsb2,661
same,SPOT peptide array binding signal intensity,ScLsb3,≤ 0
same,SPOT peptide array binding signal intensity,ScLsb4,11.5
same,SPOT peptide array binding signal intensity,ScMyo3,3
same,SPOT peptide array binding signal intensity,ScMyo5,8.5
same,SPOT peptide array binding signal intensity,ScNbp2,≤ 0
same,SPOT peptide array binding signal intensity,ScPex13,≤ 0
same,SPOT peptide array binding signal intensity,ScRvs167,≤ 0
same,SPOT peptide array binding signal intensity,ScSho1,≤ 0
same,SPOT peptide array binding signal intensity,ScSla1-D1-D2,≤ 0
same,SPOT peptide array binding signal intensity,ScSla1-D3,0.5
same,SPOT peptide array binding signal intensity,SpAbp1-D1,≤ 0
same,SPOT peptide array binding signal intensity,SpBbc1,0.5
same,SPOT peptide array binding signal intensity,SpBzz1-D1,70
same,SPOT peptide array binding signal intensity,SpBzz1-D2,≤ 0
same,SPOT peptide array binding signal intensity,SpCyk3,≤ 0
same,SPOT peptide array binding signal intensity,SpHof1,1.75
same,SPOT peptide array binding signal intensity,SpHof1-2,5.25
same,SPOT peptide array binding signal intensity,SpHof1-3,0.25
same,SPOT peptide array binding signal intensity,SpHse1,50.2
same,SPOT peptide array binding signal intensity,SpLsb1,17.5
same,SPOT peptide array binding signal intensity,SpLsb4,≤ 0
same,SPOT peptide array binding signal intensity,SpMyo1,2.75
same,SPOT peptide array binding signal intensity,SpNbp2,≤ 0
same,SPOT peptide array binding signal intensity,SpPex13,≤ 0
same,SPOT peptide array binding signal intensity,SpRvs167,0.333
same,SPOT peptide array binding signal intensity,SpSla1-D1-D2,≤ 0
same,SPOT peptide array binding signal intensity,SpSla1-D3,≤ 0
